Data: PubChem BioAssay (NCATS)
“And” between values parts separate entries of the source, which are not always exact repeats. Identical values can stand only once. Inconclusive results are not listed. Where a call stands in place of a potency, no number is given. The source made the active and inactive calls. Unless noted, calls follow the shape of the dose curve; as a rule, active = well fitted curve in the direction sought with a large enough effect; inconclusive = small, poorly fitted or top-dose-only effect, or another doubt; inactive = no such curve, though single readings can be large; an effect the other way counts as inactive or inconclusive.

Tests used:
[1] = qHTS Assay for Lipid Storage Modulators (AID 1519; calls by dose curve); conditions: Drosophila S3 cells, BODIPY lipid droplet/cell ratio, laser cytometry, cells loaded with oleic acid
How it was run: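 Cells seeded at 5,000 per well were treated with compounds over a concentration series and loaded with oleic acid (400 uM, as added). Lipid droplet fluorescence (488 nm excitation, 500-530 nm channel) was read by laser-scanning cytometry and normalized to 20 uM Triacsin C.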

[2] = biological target: Alpha-galactosidase A (Homo sapiens) (UniProt P06280); experiment: Counterscreen for Glucocerebrosidase Inhibitors: qHTS Assay for Human alpha-Galactosidase at pH 4.5 (AID 992)
How it was run: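 Concentration-response curves (0.7 nM to 77 uM final) were modeled with the Hill equation to give AC50. Reactions: 2 nM enzyme, 80 uM fluorogenic alpha-galactoside, pH 4.5 citric acid buffer, 20 min, room temperature.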

[3] = biological target: DNA repair nuclease/redox regulator APEX1 (Homo sapiens) (UniProt P27695); experiment: qHTS Validation Assay for Inhibitors of the Human Apurinic/apyrimidinic Endonuclease 1 (APE1) (AID 1705;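 also: TAMRA fluorescence gain over two minutes as APE1 cuts a quenched THF abasic duplex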)
How it was run: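 Endonuclease activity of human APE1 is followed as dequenching when the enzyme incises a tetrahydrofuran abasic site in a short duplex labelled 5'-TAMRA/3'-BHQ-2 (50 nM final), after 15 min enzyme–compound preincubation at room temperature.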

[4] = Counterscreen for APE1 Inhibitors: Fluorescent Dye Displacement Validation Assay (AID 1707)
How it was run: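 Assay buffer: Tris-HCl pH7.5 with 50mM NaCl, 2 mM MgCl2, 0.01% Tween-20. Dye 250 nM, duplex 50 nM final. Readout: decrease in ThO endpoint fluorescence, 480 nm excitation, 540 nm emission.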

[5] = biological target: Endonuclease 4 (Escherichia coli (strain K12)) (UniProt P0A6C1); experiment: Counterscreen for APE1 Inhibitors: qHTS Validation Assay for Inhibitors of Endonuclease IV (AID 1708)
How it was run: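 E. coli EndoIV at 2 nM final, preincubated 15 min at room temperature with compound, then 50 nM TAMRA/BHQ-2 THF abasic-site duplex added. Buffer: 50 mM Tris-HCl pH 7.5, 50 mM NaCl, 2 mM MgCl2, 1 mM DTT, 0.01% Tween-20. Kinetic fluorescence increase, third minus first read.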

[6] = qHTS for differential inhibitors of proliferation of Plasmodium falciparum line 7G8 (AID 1815);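 also: parasite growth measured after three days of incubation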; also: potency is read from the fitted curve at half-maximal effect
[7] = qHTS for differential inhibitors of proliferation of Plasmodium falciparum line GB4 (AID 1816); conditions: Potency: Plasmodium falciparum GB4 proliferation inhibition;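 also: parasite growth measured after 72 h incubation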; also: potency is read from the fitted curve at half-maximal effect
[8] = qHTS for differential inhibitors of proliferation of Plasmodium falciparum line 3D7 (AID 1876); also: potency is read from the fitted curve at half-maximal effect
[9] = qHTS for differential inhibitors of proliferation of Plasmodium falciparum line D10 (AID 1877);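 also: parasites grown with compound for 72 h before DNA staining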; also: potency is read from the fitted curve at half-maximal effect
[10] = qHTS for differential inhibitors of proliferation of Plasmodium falciparum line Dd2 (AID 1882); conditions: Potency: Plasmodium falciparum Dd2 proliferation inhibition; also: nearly all actives have a fitted effect of over 65% in size; also: potency is read from the fitted curve at half-maximal effect
How it was run: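 Dd2-infected erythrocytes (0.3% parasitemia, 2.5% hematocrit final) incubated with compound 72 h at 37 C, 5% CO2; lysed with saponin/Triton buffer containing SYBR Green I, incubated overnight in the dark, then read by fluorescence (485/535 nm). Normalized to 0.29 uM artemisinin and DMSO.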

[11] = qHTS for differential inhibitors of proliferation of Plasmodium falciparum line HB3 (AID 1886); conditions: Potency: Plasmodium falciparum HB3 proliferation inhibition;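 also: parasites grown with compound for 72 h before SYBR Green readout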; also: potency is read from the fitted curve at half-maximal effect
[12] = Validation of Assay for Modulators of Lamin A Splicing (AID 1459; active = well fitted curve in the direction sought with a large enough effect in the signal ratio; the % refers to the signal ratio;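 also: cells exposed to compound for two days before reading; ratio rise marks activators and ratio drop marks inhibitors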)
How it was run: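 Splicing correction is reported by an EGFP-containing lamin A minigene in stably transfected S3 HeLa cells, while DsRed2 controls for viability and nonspecific signal. Cells are exposed to compounds for 48 hrs before the GFP over RFP ratio is taken.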

[13] = qHTS for differential inhibitors of proliferation of Plasmodium falciparum line W2 (AID 1883); conditions: Potency: Plasmodium falciparum W2 proliferation inhibition;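 also: parasites grown with compound for 72 h before lysis and staining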; also: potency is read from the fitted curve at half-maximal effect
[14] = qHTS Assay for Modulators of Human Peripheral Myelin Protein 22 (PMP22) Expression/Activity (AID 1967; active = well fitted curve in the direction sought with a large enough effect in the signal ratio; the % refers to the signal ratio)
How it was run: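 Quantitative HTS in a mouse Schwann cell line expressing dual click beetle luciferases: Pmp22 promoter (green) and control EF-alpha promoter (red). After 24h treatment, corrected green/red signal ratio gave %Activity relative to untreated cells.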

[15] = biological target: alpha-glucosidase (Oryza sativa, rice) (UniProt Q653V4); experiment: Counterscreen for Glucocerebrosidase Inhibitors: qHTS Assay for Rice alpha-Glucosidase at pH 5.0 (AID 997)
How it was run: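 Rice alpha-glucosidase (4 nM final) with 400 uM 4-methylumbelliferyl-alpha-D-glucopyranoside in citrate buffer pH 5.0, 20 min at room temperature, stopped at pH 10; fluorescence 365/440 nm, compounds 0.7 nM–77 uM, AC50 from Hill fits.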

[16] = measured here: cell count channel max response
[17] = measured here: lipid channel max response

Sequence of Alpha-galactosidase A (Homo sapiens) (P06280 whole entry, looked up): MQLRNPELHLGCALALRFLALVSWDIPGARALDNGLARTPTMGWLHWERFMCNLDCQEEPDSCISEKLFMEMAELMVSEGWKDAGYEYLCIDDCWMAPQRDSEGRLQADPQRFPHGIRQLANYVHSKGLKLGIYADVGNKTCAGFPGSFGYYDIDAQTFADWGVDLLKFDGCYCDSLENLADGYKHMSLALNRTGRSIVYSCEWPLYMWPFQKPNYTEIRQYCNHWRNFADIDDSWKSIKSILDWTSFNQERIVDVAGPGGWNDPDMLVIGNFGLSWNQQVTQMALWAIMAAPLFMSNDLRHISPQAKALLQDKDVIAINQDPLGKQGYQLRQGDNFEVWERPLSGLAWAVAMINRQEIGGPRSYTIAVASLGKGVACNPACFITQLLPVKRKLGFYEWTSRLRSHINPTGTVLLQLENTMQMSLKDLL
Sequence of DNA repair nuclease/redox regulator APEX1 (Homo sapiens) (P27695 whole entry, looked up): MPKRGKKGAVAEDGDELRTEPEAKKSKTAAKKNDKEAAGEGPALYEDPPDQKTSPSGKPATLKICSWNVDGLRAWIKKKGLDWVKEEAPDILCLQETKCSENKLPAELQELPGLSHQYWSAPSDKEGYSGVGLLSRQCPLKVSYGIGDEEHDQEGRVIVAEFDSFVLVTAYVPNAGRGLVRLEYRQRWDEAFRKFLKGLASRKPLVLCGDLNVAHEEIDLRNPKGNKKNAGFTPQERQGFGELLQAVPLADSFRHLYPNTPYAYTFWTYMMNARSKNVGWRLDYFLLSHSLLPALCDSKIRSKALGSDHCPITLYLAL

## COc1ccccc1OCCNCC(O)COc1cccc2[nH]c3ccccc3c12 (configuration not stated)
[1]; at 57.5 µM (top of the series)
  activity change, negative = inhibition: 6.43% (inactive)
[1]; [16]
  max response: 5.72%
[1]; [17]
  max response: 13%

## CN(C)C(=N)N=C(N)N
[1]; at 25.7 µM (top of the series)
  activity change, negative = inhibition: 1.15% (inactive)
[1]; at 57.5 µM (top of the series)
  activity change, negative = inhibition: 9.29% (inactive)
[1]; [16]
  max response: 14.6% and 3.67%
[1]; [17]
  max response: 15.2% and 21.7%

## Cc1cnc(C(=O)NCCc2ccc(S(=O)(=O)NC(=O)NC3CCCCC3)cc2)cn1
[2]
  outcome: inactive
[1]; at 25.7 µM (top of the series)
  activity change, negative = inhibition: 1.51% (inactive)
[1]; at 57.5 µM (top of the series)
  activity change, negative = inhibition: 0.481% (inactive)
[1]; [16]
  max response: -0.601% and 30.7%
[1]; [17]
  max response: 0.0944% and 30.2%
[3]
  Potency: inactive
[4]
  Potency: inactive
[5]
  Potency: inactive
[6]
  Potency: inactive
[7]
  Potency: inactive
[8]
  Potency: inactive
[9]
  Potency: inactive
[10]
  Potency: inactive
[11]
  Potency: inactive

## CN(C)c1nc(N(C)C)nc(N(C)C)n1
[2]
  outcome: inactive
[12]
  outcome: inactive
[1]; at 25.7 µM (top of the series)
  activity change, negative = inhibition: -1.28% (inactive)
[1]; at 57.5 µM (top of the series)
  activity change, negative = inhibition: 7.55% (inactive) and -0.1% (inactive)
[1]; [16]
  max response: 4.02% and 17.6% and 11.3%
[1]; [17]
  max response: 2.91% and 27.7% and 12.4%
[3]
  Potency: inactive
[4]
  Potency: inactive
[5]
  Potency: inactive
[6]
  Potency: inactive
[7]
  Potency: inactive
[8]
  Potency: inactive
[9]
  Potency: inactive
[10]
  Potency: inactive
[13]
  Potency: inactive
[11]
  Potency: inactive
[14]
  Potency: inactive

## NCCCCCC(=O)O
[2]
  outcome: inactive
[1]; at 25.7 µM (top of the series)
  activity change, negative = inhibition: -1.59% (inactive)
[1]; at 57.5 µM (top of the series)
  activity change, negative = inhibition: 7.83% (inactive) and -0.624% (inactive)
[1]; [16]
  max response: -1.8% and 21.2% and -62.4%
[1]; [17]
  max response: -4.61% and 34.1% and -65.3%
[3]
  Potency: inactive
[4]
  Potency: inactive
[5]
  Potency: inactive
[6]
  Potency: inactive
[7]
  Potency: inactive
[8]
  Potency: inactive
[9]
  Potency: inactive
[10]
  Potency: inactive
[13]
  Potency: inactive
[11]
  Potency: inactive

## O=C1N(c2ccccc2)c2ccccc2C1(Cc1ccncc1)Cc1ccncc1
[2]
  outcome: inactive
[15]
  outcome: inactive
[12]
  outcome: inactive
[3]
  Potency: inactive
[4]
  Potency: inactive
[5]
  Potency: inactive
[6]
  Potency: 8.91 µM (active)
[7]
  Potency: 12.6 µM (active)
[10]
  Potency: inactive
[13]
  Potency: 10 µM (active)
[11]
  Potency: 11.2 µM (active)
[14]
  Potency: inactive

## CC(=O)OCC(CCn1cnc2cnc(N)nc21)COC(C)=O
[1]; at 57.5 µM (top of the series)
  activity change, negative = inhibition: 8.16% (inactive)
[1]; [16]
  max response: 10.2%
[1]; [17]
  max response: 23.5%

## Clc1ccc2c(c1)C(N1CCNCC1)=Nc1ccccc1O2
[2]
  outcome: inactive
[12]
  outcome: inactive
[1]; at 25.7 µM (top of the series)
  activity change, negative = inhibition: -5.1% (inactive)
[1]; at 57.5 µM (top of the series)
  activity change, negative = inhibition: 3.92% (inactive) and 1.18% (inactive)
[1]; [16]
  max response: -3.99% and 1.39% and 11.5%
[1]; [17]
  max response: -7.98% and 5.5% and 12.2%
[3]
  Potency: inactive
[4]
  Potency: inactive
[6]
  Potency: 7.08 µM (active)
[7]
  Potency: 5.62 µM (active)
[10]
  Potency: 11.2 µM (active)
[13]
  Potency: 5.62 µM (active)
[11]
  Potency: 11.2 µM (active)

## CCOC(=O)Nc1ccc(NCc2ccc(F)cc2)nc1N
[2]
  outcome: inactive
[12]
  outcome: inactive
[1]; at 57.5 µM (top of the series)
  activity change, negative = inhibition: 0.206% (inactive)
[1]; [16]
  max response: 49%
[1]; [17]
  max response: 49.4%
[3]
  Potency: inactive
[4]
  Potency: inactive
[5]
  Potency: inactive
[6]
  Potency: 2.82 µM (active)
[7]
  Potency: 2.82 µM (active)
[8]
  Potency: 3.55 µM (active)
[9]
  Potency: 7.08 µM (active)
[10]
  Potency: 11.2 µM (active)
[13]
  Potency: 2 µM (active)
[11]
  Potency: 2.82 µM (active)

## CN1CCN(C2=Nc3cc(Cl)ccc3Nc3ccccc32)CC1
[2]
  outcome: inactive
[15]
  outcome: inactive
[12]
  outcome: inactive
[3]
  Potency: inactive
[4]
  Potency: inactive
[5]
  Potency: inactive
